# Source: PubChem BioAssay (NCI)
# This is part of a sample that, as a whole, favours compounds with a hit. Of some 83,000 tested, about 20% had one in any assay.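 Testing used 96-well plates and a 48-hour single-concentration exposure. Example: -40 means 40% of the starting cells died.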 Active and inactive are the calls of the source. The calls were made as follows: active = growth percent below 10; inactive = the rest.
# System: UO-31 renal
# Experiment: NCI-60 one-dose screen, 48 h (100 = growth as untreated, 0 = no growth, -100 = all killed)
# Settings: 10 µM unless noted
row,Structure (SMILES),growth
1,CCOC(=O)[C@@H](C)C[C@H](Cc1ccccc1)NC(=O)c1csc([C@@H](C[C@H](C(C)C)N(C)C(=O)[C@H](CC)NC(=O)[C@H]2CCCCN2C)OC(C)=O)n1,33.7% (inactive)
2,CCN(CCO)C(Cc1ccccc1)c1ccccc1 (configuration not stated),94% (inactive)
3,C1CCC([PH+](C2CCCCC2)C2CCCCC2[PH+](C2CCCCC2)C2CCCCC2)CC1.O=C(C1[CH-]CCCC1)C1CCCC[N-]1.[Au] (configuration not stated),-87.9% (active)
4,Cn1cc(-c2csc(-c3cn(CCN4CCOCC4)c4ccc(F)cc34)n2)c2cccnc21,11% (inactive)
5,O=[N+]([O-])c1cc(I)cc([N+](=O)[O-])c1,108% (inactive)
6,O=[N+]([O-])CC(O)C(Cl)(Cl)Cl (configuration not stated),80.2% (inactive)
7,N#C[S-].[Au+].c1ccc(CN2[CH-]N(Cc3ccccc3)C(c3ccccc3)=C2c2ccccc2)cc1,4.03% (active)
8,CC[C@H](NC(=O)[C@H]1CCCCN1C)C(=O)N(C)[C@H](C[C@@H](OC(C)=O)c1nc(C(=O)N[C@@H](Cc2ccccc2)C[C@H](C)C(=O)O)cs1)C(C)C,41.7% (inactive)
9,CC(=O)O[C@H](C[C@H](C(C)C)N(C)C(=O)[C@@H](NC(=O)[C@H]1CCCCN1C)C(C)C)c1cccc(C(=O)N[C@@H](Cc2ccccc2)C[C@H](C)C(=O)O)n1,39.4% (inactive)
10,[Cl][Hg][c]1cc[c]([Hg][Cl])o1,3.18% (active)
11,Clc1ccc(N2COOC3(OOC2)C2CC4CC(C2)CC3C4)cc1,-92.1% (active)
12,COC(=O)[C@@H](C)C[C@H](Cc1ccccc1)NC(=O)c1nc([C@@H](C[C@H](C(C)C)N(C)C(=O)[C@@H](NC(=O)[C@H]2CCCCN2C)C(C)C)OC(C)=O)sc1C,44.5% (inactive)
13,CC(C)(N)Cc1ccccc1,84.7% (inactive)
14,CC1=C(CCCOC(=O)CN)C2=C(C)C3(CC3)[C@@](C)(O)C(=O)C2=C1,73.3% (inactive)
15,COC(=O)[C@@H](C)C[C@H](Cc1ccccc1)NC(=O)c1csc(CC[C@H](C(C)C)N(C)C(=O)[C@@H](NC(=O)[C@H]2CCCCN2C)C(C)C)n1,48.8% (inactive)
16,COC(=O)[C@H](C[C@H](Cc1ccccc1)NC(=O)c1csc([C@@H](C[C@H](C(C)C)N(C)C(=O)[C@@H](NC(=O)[C@H]2CCCCN2C)C(C)C)OC(C)=O)n1)NC(=O)OCc1ccccc1,32.3% [8.5 µM] (inactive)
17,[Au+].[N-]=C=O.c1ccc(CN2[CH-]N(Cc3ccccc3)C(c3ccccc3)=C2c2ccccc2)cc1,74.5% (inactive)
18,CNCc1cccnc1,93.9% (inactive)
19,CC(=O)O[C@H](C[C@H](C(C)C)N(C)C(=O)[C@@H](NC(=O)[C@H]1CCCCN1C)C(C)(C)C)c1nc(C(=O)N[C@@H](Cc2ccccc2)C[C@H](C)C(=O)O)cs1,43% (inactive)

row,Structure (SMILES),growth
1,C[C@@H]1O[C@@H](O[C@H]2C[C@@H](O)[C@]3(CO)C4C(CC[C@]3(O)C2)[C@@]2(O)CC[C@H](C3=CC(=O)OC3)[C@@]2(C)C[C@H]4O)[C@H](O)[C@H](O)[C@H]1O (some centres not stated),-87.3% (active)
2,Nc1ccc(Cl)cc1,94.9% (inactive)
3,Fc1cccc(NCOOC2(OOCNc3cccc(F)c3)CCCCC2)c1,-58.2% (active)
4,COC(=O)[C@@H](NC(=O)c1cn(CCC2CCCCC2)c2ccccc12)C(C)(C)C,39.2% (inactive)
5,CCOc1ccccc1C(=O)OCC(Cl)(Cl)Cl,94.4% (inactive)
6,CCOP(=O)(Cc1ccc(C#N)cc1)OCC,99.2% (inactive)
7,N#CCCNc1ccccc1,93.6% (inactive)
8,C[C@]12CC[C@H]3[C@@H](CC[C@]4(O)C[C@@H](O[C@@H]5O[C@H](CO)[C@@H](O[C@@H]6OC[C@@H](O)[C@H](O)[C@H]6O)[C@H](O)[C@H]5O)CC[C@]34C=O)[C@@]1(O)CC[C@@H]2C1=CC(=O)OC1,6.18% (active)
9,O=P(N1CC1)(N1CC1)N1CCc2ccccc21,92.2% (inactive)
10,COc1cc([C@@H]2c3cc4c(cc3[C@H](OC(C)=O)[C@H]3COC(=O)[C@H]23)OCO4)cc(OC)c1OC,43.7% (inactive)
11,COC(=O)[C@@H](C)C[C@H](Cc1ccc(F)cc1)NC(=O)c1csc([C@@H](C[C@H](C(C)C)N(C)C(=O)[C@@H](NC(=O)[C@H]2CCCCN2C)C(C)C)OC(C)=O)n1,47% (inactive)
12,N#C[Se]CCN1C(=O)c2ccccc2C1=O,15.9% (inactive)
13,O=[N+]([O-])c1c(Br)sc(Br)c1[N+](=O)[O-],-65.7% (active)
14,CN1C(=O)C(=Cc2cn(CCCCCCn3c4ccccc4c(=O)c4ccccc43)c3ccccc23)C(=O)N(C)C1=O,65.6% (inactive)
15,CCCCCCCC[n+]1ccc2ccccc2c1,71% (inactive)
16,COC(=O)C12CC(NC(=O)c3csc([C@@H](C[C@H](C(C)C)N(C)C(=O)[C@@H](NC(=O)[C@H]4CCCCN4C)C4CC4)OC(C)=O)n3)(C1)C2,48.5% (inactive)
17,Cn1cc(-c2csc(-c3cn(CCCCN4CCCCC4)c4ccccc34)n2)c2cccnc21,-77.8% (active)
18,CC1(C)N=C(N)N=C(N)N1c1ccc(CCC(=O)Nc2ccc(S(=O)(=O)F)cc2)c(Cl)c1,93.1% (inactive)
